According to PubChem BioAssay (NCATS):
“And” between values parts separate entries of the source, which are not always exact repeats. Equal entries are not always repeated. Records with an inconclusive call do not appear. Where a call stands in place of a potency, no number is given. The source made the active and inactive calls. Unless noted, calls come from the whole dose curve; as a rule, active = well fitted curve in the direction sought with a large enough effect; inconclusive = small, poorly fitted or top-dose-only effect, or another doubt; inactive = no such curve, though single readings can be large; an effect the other way counts as inactive or inconclusive.

What was measured:
[1] = molecular target: Calcium and integrin-binding protein 1 (Homo sapiens) (UniProt Q99828); test: Validation qHTS for Identification of Calcium Integrin Binding protein 1 (CIB1) Competitor (AID 1508618)
Calcium and integrin-binding protein 1 (Homo sapiens), sequence (Q99828 whole entry, looked up): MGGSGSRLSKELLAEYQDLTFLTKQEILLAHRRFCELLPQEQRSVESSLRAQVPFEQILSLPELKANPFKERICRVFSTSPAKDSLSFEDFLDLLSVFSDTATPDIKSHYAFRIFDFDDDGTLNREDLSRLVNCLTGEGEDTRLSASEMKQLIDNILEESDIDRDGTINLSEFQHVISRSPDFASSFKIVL
Outline: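 Displacement of FITC-alphaIIb peptide (100 nM) from CIB1-GST (1 uM) is monitored by polarization in quantitative HTS format; buffer carries 5 mM CaCl2 and 125 mM NaCl at pH 7.4, incubations are at room temperature.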

[2] = molecular target: Papain (Carica papaya) (UniProt P00784); test: Primary qHTS assay for inhibitors of the protease papain (AID 1645873);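 note: papain turnover of Z-FR-AMC read as the AMC fluorescence gain over 10 min; series mostly up to about 50 µM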
Papain (Carica papaya), sequence (P00784 whole entry, looked up): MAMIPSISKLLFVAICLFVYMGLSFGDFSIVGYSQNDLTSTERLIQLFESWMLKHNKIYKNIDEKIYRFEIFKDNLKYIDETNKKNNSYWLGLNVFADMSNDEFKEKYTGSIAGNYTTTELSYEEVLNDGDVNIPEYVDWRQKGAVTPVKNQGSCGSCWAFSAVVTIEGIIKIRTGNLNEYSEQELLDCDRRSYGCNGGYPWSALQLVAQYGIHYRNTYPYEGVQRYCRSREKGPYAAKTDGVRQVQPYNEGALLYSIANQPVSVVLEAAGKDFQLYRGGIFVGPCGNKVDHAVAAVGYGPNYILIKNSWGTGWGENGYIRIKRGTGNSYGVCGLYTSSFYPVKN

[3] = molecular target: Calcium and integrin-binding protein 1 (Homo sapiens) (UniProt Q99828); test: Primary qHTS for Identification of Calcium Integrin Binding Protein 1 (CIB1) Competitor (AID 1508620);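 note: GST tagged CIB1 binding a fluorescein labelled alphaIIb integrin peptide tracer; top concentration of the series differs between compounds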
Outline: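 CIB1-GST (1 uM final) and compound incubated 15 min at room temperature before adding FITC-alphaIIb peptide tracer (100 nM final). Competition for binding read by fluorescence polarization (ex 480, em 540) after another 15 min at room temperature.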

[4] = Primary qHTS for small molecule stabilizers of the endoplasmic reticulum resident proteome: Secreted ER Calcium Modulated Protein (SERCaMP) assay (AID 1508630)
Outline: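 The SH-SY5Y reporter protocol was run at 3 concentrations up to 38.3 uM (primary) or 11 concentrations (follow-up): 16 h compound, 100 nM thapsigargin for 4 h, then extracellular luciferase luminescence.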

[5] = molecular target: Cytochrome P450 2D6 (Homo sapiens) (UniProt P10635); test: Cytochrome P450 family 2 subfamily D member 6 (CYP2D6) small molecule antagonists: luciferase biochemical (cell-free) qHTS assay (AID 1645840; active = well fitted curve in the direction sought with a large enough effect in the repeat runs; an effect the other way counts as inactive or inconclusive; note: nearly all actives have a fitted effect of over 55% in size; note: potency is the fitted concentration of half-maximal effect)
Cytochrome P450 2D6 (Homo sapiens), sequence (P10635 whole entry, looked up): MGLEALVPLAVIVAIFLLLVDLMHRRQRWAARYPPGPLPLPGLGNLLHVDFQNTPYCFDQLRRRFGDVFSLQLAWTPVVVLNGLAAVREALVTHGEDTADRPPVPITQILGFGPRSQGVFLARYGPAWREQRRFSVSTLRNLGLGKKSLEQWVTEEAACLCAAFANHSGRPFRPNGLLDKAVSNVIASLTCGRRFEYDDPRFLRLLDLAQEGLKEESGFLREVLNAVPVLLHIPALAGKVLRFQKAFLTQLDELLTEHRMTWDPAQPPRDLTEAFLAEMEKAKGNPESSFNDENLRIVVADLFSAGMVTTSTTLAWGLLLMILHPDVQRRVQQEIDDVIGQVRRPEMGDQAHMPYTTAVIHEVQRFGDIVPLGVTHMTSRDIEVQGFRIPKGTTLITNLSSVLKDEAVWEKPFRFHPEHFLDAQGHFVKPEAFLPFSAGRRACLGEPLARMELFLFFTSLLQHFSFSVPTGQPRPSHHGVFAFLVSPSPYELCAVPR
Outline: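 P450-Glo CYP2D6 system: proluciferin substrate converted by enzyme to luciferin, read by luminescence proportional to activity. Enzyme-substrate mix with compound 10 min at room temperature, then NADPH regeneration 1 h before detection reagent.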

[6] = molecular target: Cytochrome P450 2C9 (Homo sapiens) (UniProt P11712); test: Cytochrome P450 family 2 subfamily C member 9 (CYP2C9) small molecule antagonists: luciferase biochemical (cell-free) qHTS assay (AID 1645842; active = well fitted curve in the direction sought with a large enough effect in the repeat runs; an effect the other way counts as inactive or inconclusive; note: nearly all actives have a fitted effect of over 55% in size; note: potency is the fitted concentration of half-maximal effect)
Cytochrome P450 2C9 (Homo sapiens), sequence (P11712 whole entry, looked up): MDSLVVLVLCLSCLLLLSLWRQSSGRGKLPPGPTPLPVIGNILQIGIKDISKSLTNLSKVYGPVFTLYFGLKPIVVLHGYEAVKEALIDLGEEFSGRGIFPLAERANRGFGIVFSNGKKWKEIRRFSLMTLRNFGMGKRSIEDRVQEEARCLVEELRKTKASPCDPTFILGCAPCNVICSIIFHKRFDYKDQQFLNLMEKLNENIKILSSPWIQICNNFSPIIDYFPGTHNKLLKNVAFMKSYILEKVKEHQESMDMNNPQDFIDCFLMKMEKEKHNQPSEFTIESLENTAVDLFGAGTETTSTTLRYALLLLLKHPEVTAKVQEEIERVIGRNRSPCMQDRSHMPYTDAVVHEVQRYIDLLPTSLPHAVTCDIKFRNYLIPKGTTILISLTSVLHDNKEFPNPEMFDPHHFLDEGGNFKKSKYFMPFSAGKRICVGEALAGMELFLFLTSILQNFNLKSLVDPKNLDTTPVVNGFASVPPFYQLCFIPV
Outline: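 P450-Glo CYP2C9 system: proluciferin substrate with enzyme in mix containing 0.4% BSA, 10 min at room temperature, then NADPH regeneration solution added and incubated 1 h at 37C. Detection reagent stopped reaction; luminescence read after 20 min as RLU.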

[7] = Primary qHTS for inhibitors of nuclear receptor binding SET domain protein 2 (NSD2) in an isogenic RCH-ACV NSD2 p.E1099K mutant (9B) (AID 1645876); note: nearly all actives have a fitted effect of over 70% in size; note: potency is the fitted concentration of half-maximal effect
[8] = Primary qHTS for inhibitors of nuclear receptor binding SET domain protein 2 (NSD2) in an RCH-ACV wild type WT cells (2C) (AID 1645877); note: nearly all actives have a fitted effect of over 70% in size; note: potency is the fitted concentration of half-maximal effect
[9] = A High-Content qHTS Against Drug Library for the Identification of Small Molecules that Inhibit DYT1 Early Onset Primary Dystonia-Associated Cell Pathology (AID 1645839; calls by dose curve; note: potency is the fitted concentration of half-maximal effect)
Outline: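 High-content imaging quantified EGFP-TorsinA mislocalization in HEK293-derived cells inducibly expressing DYT1 mutant torsinA, after 48 h exposure to compound given together with tetracycline induction. Cell count served as a toxicity channel alongside %pathology.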

[10] = Counterscreen qHTS for small molecule stabilizers of the endoplasmic reticulum resident proteome: GLuc-NoTag assay (AID 1508627); note: potency is the fitted concentration of half-maximal effect
Outline: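 Counterscreen line: SH-SY5Y-GLuc-NoTag cells, treated with compound 19 hr before a 4 hr, 100 nM thapsigargin calcium depletion. Secreted Gaussia luciferase in the medium was measured by luminescence after coelenterazine was added (0.07x final), with cells unlysed.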

[11] = Cell Viability qHTS for small molecule stabilizers of the endoplasmic reticulum resident proteome (AID 1508629); conditions: cell viability counter-screen, 100 nM thapsigargin for final 4 h;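 note: potency is the fitted concentration of half-maximal effect; compound exposure about 46 h in total before the viability read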

CC(C)c1cccc(C(C)C)c1N1C(=O)c2ccc(O)cc2C1=O
outcome [1]: inactive | Potency [2]: inactive

CCCSc1ccc2nc(NC(=O)OC)[nH]c2c1
Potency [3]: inactive | Potency [4]: inactive | Potency [5]: inactive | Potency [6]: inactive | Potency [7]: 422 nM (active) | Potency [8]: 266 nM (active)

C#C[C@]1(O)CC[C@H]2[C@@H]3CCc4cc(O)ccc4[C@H]3CC[C@@]21C
Potency [3]: inactive | Potency [4]: inactive | Potency [5]: inactive | Potency [7]: 11800 nM (active) | Potency [8]: 18.8 µM (active) and 10.5 µM (active)

CCCCCCCC/C=C/C(=O)O
Potency [3]: inactive | Potency [4]: inactive | Potency [9]: inactive | Potency [5]: inactive | Potency [6]: inactive

O=c1cc(-c2ccccc2)oc2c(O)c(O)ccc12
outcome [1]: inactive | Potency [2]: inactive

CN1CCN(c2cc3c(nn2)Oc2ccccc2N3C)CC1
Potency [3]: inactive | Potency [4]: inactive | Potency [9]: inactive | Potency [5]: inactive | Potency [6]: inactive

Nc1nc(OCC2CCCCC2)c2[nH]cnc2n1
outcome [1]: inactive | Potency [2]: inactive

Brc1cc2c(cc1[C@H]1Nc3ccccc3[C@H]3C=CC[C@H]31)OCO2
outcome [1]: inactive | Potency [2]: inactive

COC(=O)Nc1nc2ccc(C(=O)C3CC3)cc2[nH]1
Potency [3]: inactive | Potency [4]: inactive | Potency [5]: inactive | Potency [6]: inactive | Potency [7]: 376 nM (active) | Potency [8]: 266 nM (active)

CC(C)(NS(=O)(=O)c1ccc(Oc2ccc(F)cc2)cc1)C(=O)NO
outcome [1]: inactive | Potency [2]: inactive

COC(=O)c1nc(Cl)c(Cl)nc1N
Potency [3]: inactive | Potency [4]: inactive | Potency [5]: inactive | Potency [6]: inactive | Potency [7]: 59.6 nM (active) | Potency [8]: 37.6 nM (active)

CC1OC1P(=O)(O)O (stereo unspecified)
outcome [1]: inactive | Potency [2]: inactive

CCCCCCOc1ccccc1C(N)=O
Potency [3]: inactive | Potency [4]: inactive | Potency [9]: inactive | Potency [6]: 8710 nM (active)

[O-][n+]1ccccc1SSc1cccc[n+]1[O-]
Potency [3]: inactive | Potency [9]: 3160 nM (active) | Potency [5]: 1340 nM (active) | Potency [6]: 1340 nM (active) | Potency [7]: 82 nM (active) | Potency [8]: 103 nM (active)

O=C(NOCC1CC1)c1cc(Br)c(F)c(F)c1Nc1ccc(I)cc1Cl
outcome [1]: inactive | Potency [2]: inactive

NS(=O)(=O)c1ccc(-n2nc(C(F)(F)F)cc2-c2ccc(Cl)cc2)cc1
Potency [3]: inactive | Potency [5]: 7560 nM (active) | Potency [6]: 10700 nM (active) | Potency [2]: inactive

N=C1N=C(N)c2cc3ccccc3cc21
Potency [3]: inactive | Potency [10]: 89100 nM (active) | Potency [11]: 39800 nM (active) | Potency [9]: 35500 nM (active) | Potency [5]: 31700 nM (active) | Potency [6]: inactive

Cc1cc(O)c2ccccc2c1O
Potency [3]: inactive | Potency [4]: inactive | Potency [5]: 11000 nM (active)

Nc1ccn([C@H]2O[C@H](CO)[C@@H](O)C2(F)F)c(=O)n1
outcome [1]: inactive | Potency [2]: inactive

CN[C@H](CC(C)C)C(=O)N[C@H]1C(=O)N[C@@H](CC(N)=O)C(=O)N[C@H]2C(=O)N[C@H]3C(=O)N[C@H](C(=O)N[C@H](C(=O)O)c4cc(O)cc(O)c4-c4cc3ccc4O)[C@H](O)c3ccc(c(Cl)c3)Oc3cc2cc(c3O[C@@H]2O[C@H](CO)[C@@H](O)[C@H](O)[C@H]2O[C@H]2C[C@](C)(N)[C@H](O)[C@H](C)O2)Oc2ccc(cc2Cl)[C@H]1O
outcome [1]: inactive | Potency [2]: inactive | Potency [7]: inactive | Potency [8]: inactive

O=C(CCSCc1ccco1)NNC(=O)N1Cc2ccccc2Oc2ccc(Cl)cc21
outcome [1]: inactive | Potency [2]: inactive

CC(C(=O)O)c1ccc2c(c1)[nH]c1ccc(Cl)cc12 (stereo unspecified)
Potency [3]: inactive | Potency [9]: inactive | Potency [5]: inactive | Potency [6]: inactive | Potency [7]: inactive | Potency [8]: inactive

O=C(O)[C@H](CC(=O)N1C[C@H]2CCCC[C@H]2C1)Cc1ccccc1
Potency [3]: inactive | Potency [5]: inactive | Potency [6]: inactive | Potency [7]: inactive | Potency [8]: inactive

CCCCCCCCCCCCCCCCCCN(CCCCCCCCCCCCCCCCCC)CCCN(CCO)CCO
outcome [1]: inactive | Potency [2]: inactive

O=C(CCc1ccncc1)NNC(=O)N1Cc2ccccc2Oc2ccc(Cl)cc21
outcome [1]: inactive | Potency [2]: inactive

COc1ccc(-c2cc(=O)c3c(O)c(OC)c(OC)cc3o2)cc1O
outcome [1]: inactive | Potency [2]: inactive

CN(C)c1ccc(C(=C2C=CC(=[N+](C)C)C=C2)c2ccccc2)cc1
Potency [5]: 8710 nM (active) | Potency [7]: 94.4 nM (active) | Potency [8]: 188 nM (active)

C[S+](CC[C@H](N)C(=O)O)C[C@H]1O[C@@H](n2cnc3c(N)ncnc32)[C@H](O)[C@@H]1O (stereo partly specified)
Potency [5]: inactive

COc1cccc2c1C(=O)c1c(O)c3c(c(O)c1C2=O)C[C@@](O)(C(=O)CO)C[C@@H]3O[C@H]1C[C@H](N)[C@H](O[C@@H]2CCCCO2)[C@H](C)O1
Potency [4]: inactive | Potency [9]: 10000 nM (active) | Potency [5]: inactive | Potency [6]: 12300 nM (active) | Potency [7]: 6.7 nM (active) | Potency [8]: 3.8 nM (active)

CC1(C)C[C@@H]1C(=O)N/C(=C\CCCCSC[C@H](N)C(=O)O)C(=O)O
Potency [4]: inactive
